Several values for one entry are separate records, joined by “and”; a condition that tells them apart may be missing. Equal values may be shown once. Inconclusive results are not listed. Where a call stands in place of a potency, no number is given. Activity calls are given as the source filed them. Unless noted, calls come from the whole dose curve.
Experiments:
[1] = molecular target: Bile acid receptor (Homo sapiens) (UniProt Q96RI1); experiment: qHTS assay for small molecule antagonists of farnesoid X receptor signaling (AID 588526); note: potency is the fitted concentration of half-maximal effect
Summary of the method: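 Concentration-response titrations were fitted to the Hill equation for half-maximal inhibition and maximal response, with data normalised to 50 uM chenodeoxycholic acid and DMSO control wells. Cells: FXR-UAS-bla HEK293T, dialyzed FBS.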

[2] = molecular target: Bile acid receptor (Homo sapiens) (UniProt Q96RI1); experiment: qHTS assay for small molecule agonists of farnesoid X receptor signaling (AID 588527); details: HEK293T FXR-UAS-bla, beta-lactamase ratio, 16 h; activation: stronger effect = higher value; note: series mostly up to about 77 µM
Summary of the method: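 FXR-UAS-bla HEK293T, 10% dialyzed FBS; cpds up to 92 uM titration, 16 h 37 C; CCF4 dye 2 h RT; fluorescence. Normalized to chenodeoxycholic acid 100 uM (100%) and DMSO (0%); Hill fit gives EC50, efficacy.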

[3] = molecular target: Peroxisome proliferator-activated receptor delta (Homo sapiens) (UniProt Q03181); experiment: qHTS assay for small molecule antagonists of peroxisome proliferator-activated receptor delta signaling (AID 588535; active = well fitted inhibition curve with a large enough effect in the signal ratio, with a control signal flat, not every such curve was filed as active; the % refers to the signal ratio)
Summary of the method: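 Compounds tested in titration on PPAR-delta-UAS-bla HEK293T cells grown in charcoal/dextran-stripped serum (2%); beta-lactamase activity read via CCF4 emission at 460 and 530 nm.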

[4] = molecular target: Vitamin D3 receptor (Homo sapiens) (UniProt P11473); experiment: qHTS assay for small molecule agonists of vitamin D receptor signaling (AID 588543)
Summary of the method: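 Measured: β-lactamase reporter activity (CCF4, 405 nm excitation, 460/530 nm emission) in HEK293T VDR-UAS-bla cells after 16 h compound exposure at 37 °C. Normalization against 50 nM 1α,25-dihydroxyvitamin D3 and DMSO; Hill-fit EC50.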

[5] = qHTS assay for small molecule agonists of the antioxidant response element (ARE) signaling pathway (AID 651741; active = well fitted activation curve with a large enough effect in the signal ratio; the % refers to the signal ratio; note: potency is the fitted concentration of half-maximal effect)
Summary of the method: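 Beta-lactamase reporter expression driven by the antioxidant response element in HepG2 cells was detected by fluorescence with LiveBLAzer B/G FRET substrate (2 h, room temperature) following 16 h compound treatment at 37 C.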

[6] = qHTS assay for small molecule activators of the nuclear factor-kappa B (NF-kB) signaling pathway (AID 651749; active = well fitted activation curve with a large enough effect in the signal ratio; the % refers to the signal ratio; note: series mostly up to about 77 µM); details: NF-kB-bla ME-180 cells, beta-lactamase FRET ratio, 16 h; activation: stronger effect = higher value
Summary of the method: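 Beta-lactamase reporter expression, controlled by NF-kB response elements in ME-180 cells, was quantified fluorometrically via FRET disruption; cells at 2,000/well had been incubated with 23 nL test compound for 16 hr.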

[7] = qHTS assay for small molecule activators of the human pregnane X receptor (PXR) signaling pathway (AID 720659; call rule not given here)
[8] = molecular target: Glucocorticoid receptor (Homo sapiens) (UniProt P04150); experiment: qHTS assay for small molecule agonists of glucocorticoid receptor signaling (AID 588532; active = well fitted curve in the direction sought with a large enough effect in the signal ratio, with a control signal flat; the % refers to the signal ratio); details: HeLa MMTV-bla, beta-lactamase ratio, agonist, 18 h; activation: stronger effect = higher value, percent of dexamethasone control, DMSO zero
Summary of the method: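 MMTV-bla HeLa, beta-lactamase reporter; medium with 1% charcoal/dextran-stripped FBS; cpds up to 92 uM, 18 h, 37 C; CCF4 readout 460/530 nm; Hill fit → EC50, efficacy vs 0.1 uM dexamethasone = 100%.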

[9] = molecular target: Glucocorticoid receptor (Homo sapiens) (UniProt P04150); experiment: qHTS assay for small molecule antagonists of glucocorticoid receptor signaling (AID 588533; active = well fitted inhibition curve with a large enough effect in the signal ratio, with a control signal flat, not every such curve was filed as active; the % refers to the signal ratio;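 note: cells stimulated with 2 nM dexamethasone as agonist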; note: potency is the fitted concentration of half-maximal effect)
Summary of the method: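 Antagonist-mode qHTS: compound titrations added to GRE-bla HeLa cells, then dexamethasone 2 nM final; 18 h, 37 C. CCF4 FRET fluorescence normalized to dexamethasone and DMSO; IC50 from Hill fit.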

[10] = qHTS assay for small molecule agonists of retinoid X receptor alpha signaling (AID 588544); details: HEK293T RXRa-UAS-bla, beta-lactamase reporter, 18 h; 530 nm emission

Sequence of Vitamin D3 receptor (Homo sapiens) (P11473 whole entry, looked up): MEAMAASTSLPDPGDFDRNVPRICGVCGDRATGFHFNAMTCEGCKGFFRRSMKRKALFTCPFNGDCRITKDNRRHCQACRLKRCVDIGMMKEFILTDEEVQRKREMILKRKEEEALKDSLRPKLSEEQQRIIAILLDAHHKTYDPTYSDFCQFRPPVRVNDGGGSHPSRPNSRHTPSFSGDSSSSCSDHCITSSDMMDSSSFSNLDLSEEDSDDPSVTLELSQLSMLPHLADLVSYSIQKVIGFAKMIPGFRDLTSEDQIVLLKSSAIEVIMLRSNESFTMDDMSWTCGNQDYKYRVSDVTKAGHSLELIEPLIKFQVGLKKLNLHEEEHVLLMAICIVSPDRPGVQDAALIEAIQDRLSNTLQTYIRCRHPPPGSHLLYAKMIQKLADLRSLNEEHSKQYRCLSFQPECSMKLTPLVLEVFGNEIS
Sequence of Peroxisome proliferator-activated receptor delta (Homo sapiens) (Q03181 whole entry, looked up): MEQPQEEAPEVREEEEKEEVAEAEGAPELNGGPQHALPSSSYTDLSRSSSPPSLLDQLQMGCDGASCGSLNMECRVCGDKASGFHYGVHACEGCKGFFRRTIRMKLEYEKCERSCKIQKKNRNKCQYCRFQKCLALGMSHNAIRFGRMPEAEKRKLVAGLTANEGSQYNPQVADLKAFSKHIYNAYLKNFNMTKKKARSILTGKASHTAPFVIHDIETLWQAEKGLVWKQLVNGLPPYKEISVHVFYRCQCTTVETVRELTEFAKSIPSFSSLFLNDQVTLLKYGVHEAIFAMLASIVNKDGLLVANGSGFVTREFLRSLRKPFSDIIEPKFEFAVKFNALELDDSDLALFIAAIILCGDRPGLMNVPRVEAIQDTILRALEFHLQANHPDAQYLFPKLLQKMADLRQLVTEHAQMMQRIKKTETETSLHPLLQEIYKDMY
Sequence of Glucocorticoid receptor (Homo sapiens) (P04150 whole entry, looked up): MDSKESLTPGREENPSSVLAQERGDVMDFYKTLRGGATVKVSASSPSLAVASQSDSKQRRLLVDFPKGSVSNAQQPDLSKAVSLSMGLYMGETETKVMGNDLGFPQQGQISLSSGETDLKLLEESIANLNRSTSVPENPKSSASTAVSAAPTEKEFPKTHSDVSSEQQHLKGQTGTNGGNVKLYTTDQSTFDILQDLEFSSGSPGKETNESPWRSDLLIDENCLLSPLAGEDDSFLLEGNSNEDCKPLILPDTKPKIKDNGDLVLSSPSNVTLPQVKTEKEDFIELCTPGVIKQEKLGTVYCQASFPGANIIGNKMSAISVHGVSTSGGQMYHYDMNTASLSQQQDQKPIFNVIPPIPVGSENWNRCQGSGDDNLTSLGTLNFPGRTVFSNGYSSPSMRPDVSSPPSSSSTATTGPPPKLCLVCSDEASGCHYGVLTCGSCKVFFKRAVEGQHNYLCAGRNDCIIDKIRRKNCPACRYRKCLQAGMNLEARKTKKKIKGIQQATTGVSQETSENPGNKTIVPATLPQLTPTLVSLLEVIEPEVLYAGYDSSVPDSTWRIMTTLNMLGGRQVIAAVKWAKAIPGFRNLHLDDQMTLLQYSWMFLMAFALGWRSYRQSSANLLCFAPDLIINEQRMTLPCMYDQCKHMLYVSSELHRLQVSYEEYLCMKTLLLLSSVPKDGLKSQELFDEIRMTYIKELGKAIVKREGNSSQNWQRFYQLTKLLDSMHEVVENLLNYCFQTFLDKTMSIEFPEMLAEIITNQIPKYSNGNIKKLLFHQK
Sequence of Bile acid receptor (Homo sapiens) (Q96RI1 whole entry, looked up): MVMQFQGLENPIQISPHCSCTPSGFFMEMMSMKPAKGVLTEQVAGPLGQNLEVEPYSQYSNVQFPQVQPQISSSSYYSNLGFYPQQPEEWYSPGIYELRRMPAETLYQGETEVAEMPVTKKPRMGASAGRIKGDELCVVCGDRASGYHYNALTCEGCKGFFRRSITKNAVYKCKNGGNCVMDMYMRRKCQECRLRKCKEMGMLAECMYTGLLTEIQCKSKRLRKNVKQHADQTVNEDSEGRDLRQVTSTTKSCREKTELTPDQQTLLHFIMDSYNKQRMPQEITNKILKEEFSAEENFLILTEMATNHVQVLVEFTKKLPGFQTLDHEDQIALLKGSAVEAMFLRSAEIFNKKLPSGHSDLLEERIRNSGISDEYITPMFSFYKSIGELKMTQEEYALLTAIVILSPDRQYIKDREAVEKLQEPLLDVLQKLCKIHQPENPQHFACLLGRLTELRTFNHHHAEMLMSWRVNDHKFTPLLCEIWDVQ

Row | SMILES | Potency [1] | activation [2] | Potency [3] | outcome [4] | Potency [5] | activation [6] | outcome [7] | activation [8] | Potency [9] | max response [10]
1 | O=P(O)(O)CCCl | inactive | 4.97% (inactive) and -5.97% (inactive) | inactive | inactive | inactive | 1.25% (inactive) and -0.207% (inactive) | inactive |  |  | 
2 | Oc1ccc(C2(c3ccc(O)cc3)c3ccccc3-c3ccccc32)cc1 | 28.2 µM (active) |  |  |  |  |  |  | -14.6% (inactive) | 44.7 µM (active) | 
3 | CCNc1nc(NC(C)(C)C)nc(SC)n1 | inactive | 4.27% (inactive) | inactive | inactive |  | -1.56% (inactive) |  | 4.35% (inactive) | inactive | 
4 | COc1ccc(O)c(C(C)(C)C)c1 | inactive | -2.62% (inactive) |  |  |  |  |  | -14% (inactive) | inactive | 
5 | NS(=O)(=O)C(F)(F)C(F)(F)C(F)(F)C(F)(F)C(F)(F)C(F)(F)C(F)(F)C(F)(F)F | inactive | 4.62% (inactive) |  |  | 68.6 µM (active) | 3.4% (inactive) |  |  | inactive | 
6 | Clc1ccc([C@]2(Cn3cncn3)C[C@@H](Br)CO2)c(Cl)c1 | inactive |  |  | inactive |  | -2.1% (inactive) and -2.03% (inactive) |  | 7.46% (inactive) and -5.85% (inactive) | inactive | 
7 | CCCCC(CC)COC(=O)Cl (configuration not stated) | inactive | 1.19% (inactive) |  | inactive | inactive |  | inactive |  | inactive | 
8 | COc1ccc(C(O)(c2cncnc2)C2CC2)cc1 (configuration not stated) | inactive | -0.99% (inactive) |  | inactive | inactive |  | inactive | -6.63% (inactive) |  | -7.16%
9 | O=c1[nH]c2ccccc2c(=O)o1 | inactive | 0.0754% (inactive) |  | inactive | inactive | -0.747% (inactive) | inactive | -0.7% (inactive) | inactive | -6.9%
10 | CNC(=O)Oc1ccc(N(C)C)c(C)c1 | inactive | 0.727% (inactive) | inactive | inactive | 54.5 µM (active) | -0.493% (inactive) | inactive | -10.5% (inactive) | inactive | -30.4%
11 | COC(=O)c1ccccc1CS(=O)(=O)NC(=O)Nc1nc(OC)cc(OC)n1 | inactive | -0.439% (inactive) | inactive | inactive | inactive | -0.866% (inactive) | inactive |  | inactive | -9.59%

From PubChem BioAssay (NCATS)
